Assay [1] can be described thus: small molecules captured by biotinylated probe aFSTL3 – biochemical, small-molecule microarray, fluorescence 635/667, stem cell growth factor project, primary screen (AID 1064).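 Also: measures binding of the biotinylated anti-FSTL3 antibody to printed compounds.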 Conditions: higher = more signal.
Assay [2] is described as follows: binders from COS7 lysate, DM2A8 probe, primary screen, torsin A project, cell lysate, small-molecule microarray, fluorescence 635/667 (AID 1065). Conditions: higher = more signal, COS7 lysate expressing mutant human TOR1A.
A short description of assay [3]: small molecules captured by biotinylated probe aFGF2 – biochemical, small-molecule microarray, fluorescence 635/667, stem cell growth factor project, primary screen (AID 1067).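 Also: measures binding of biotinylated aFGF2 protein to printed compounds on slides; z-score merges feature fluorescence and signal-to-noise across triplicate slides.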 Conditions: higher = more signal.
The nature of assay [4]: small molecules captured by biotinylated probe aFGF10 – biochemical, small-molecule microarray, fluorescence 635/667, stem cell growth factor project, primary screen (AID 1071).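 Also: score merges 667 nm spot intensity and signal to noise from triplicate slides.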 The settings on record: higher = more signal.
Assay [5] addresses Neurogenic locus notch homolog protein 2 (Homo sapiens) (UniProt Q04721). The assay can be described thus: small molecules binding Notch2 protein – biochemical, small-molecule microarray, 635 nm fluorescence, stem cell growth factors, primary screen (AID 1073). Conditions: higher = more signal.
Assay [6] addresses Pro-neuregulin-1, membrane-bound isoform (Homo sapiens) (UniProt Q02297). The assay can be described thus: small molecules binding neuregulin-1 protein – biochemical, small-molecule microarray, fluorescence 635/667, psychiatric disease protein project, primary screen (AID 1075).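 Also: score combines 667 nm spot fluorescence with signal to noise.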 Conditions: NRG1 binding, 635 nm fluorescence, higher = more signal.
The test system of assay [7] is Neuregulin-1 EGF-like domain. The assay can be described thus: small molecules binding NRG1 EGF domain – biochemical, small-molecule microarray, 635 nm fluorescence, primary screen (AID 1081).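 Also: binding of the protein to compounds printed on small-molecule microarray slides.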 The settings on record: higher = more signal.
Assay [8] can be described thus: FRG1 expression reporter modulators in myotubes – cell-based, C2C12 myotubes, firefly/Renilla luciferase, luminescence, FRG1 inhibition for FSHD, primary screen (AID 1084). Conditions: FRG1 promoter luciferase, higher = more signal, called active from +8 up or from −8 down.
Assay [9] in a line: small molecules captured by biotinylated probe aFST – biochemical, small-molecule microarray, fluorescence 635/667, stem cell growth factor project, primary screen (AID 1086).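 Also: score merges 667 nm fluorescence with signal-to-noise of each printed compound spot.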 The settings on record: higher = more signal.
A short description of assay [10]: binders of probe aHhip on microarray, primary screen, stem cell growth factor project, biochemical, small-molecule microarray, fluorescence 635/667 (AID 1087).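 Also: score merges spot fluorescence at 667nm with spot signal to noise ratio.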 The settings on record: higher = more signal.
The test system of assay [11] is PRMT1 (protein arginine N-methyltransferase 1). Nature of the assay: small molecules binding arginine methyltransferase PRMT1 – biochemical, small-molecule microarray, 635 nm fluorescence, primary screen (AID 1088).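 Also: binding of Prmt1 protein to compounds spotted on small-molecule microarray slides.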 Conditions: higher = more signal.
The nature of assay [12]: growth effects on S. cerevisiae YJM789 – YJM789 clinical isolate, OD600, 24 h, basal, primary screen (AID 1089).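 Also: growth of clinical yeast isolate S. cerevisiae YJM 789 seeded 1000 cells per well; test concentration not given here.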 The settings on record: higher = more signal, called active from +8 up or from −8 down.
Assay [13] is described as follows: S. pombe growth modifiers, basal conditions – strain 972, OD600, 24 h, no modulator, primary screen (AID 1090).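 Also: basal condition with compound alone and no growth modifier present; test concentration not given here.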 Conditions: S. pombe 972 growth, higher = more signal, called active from +8 up or from −8 down.
Assay [14] can be described thus: budding yeast growth modifiers under rapamycin – strain BY4716, OD600, 96 h, primary screen (AID 1091). Also: test concentration not given here. The settings on record: S. cerevisiae BY4716 + rapamycin, higher = more signal, called active from +8 up or from −8 down.
Assay [15] deals with Torsin-1A-interacting protein 2 (Homo sapiens) (UniProt Q8NFQ8). The assay can be described thus: small molecules binding lysate-expressed LULL1 – cell lysate, human LULL1 lysate, 635/667 nm fluorescence, primary screen (AID 1092).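 Also: score merges per-feature 667 nm fluorescence with signal-to-noise.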 Conditions: small-molecule microarray, hLULL1 lysate binding, 635 nm fluorescence; higher = more signal.
Chain of Torsin-1A-interacting protein 2 (Homo sapiens) (Q8NFQ8 whole entry, looked up): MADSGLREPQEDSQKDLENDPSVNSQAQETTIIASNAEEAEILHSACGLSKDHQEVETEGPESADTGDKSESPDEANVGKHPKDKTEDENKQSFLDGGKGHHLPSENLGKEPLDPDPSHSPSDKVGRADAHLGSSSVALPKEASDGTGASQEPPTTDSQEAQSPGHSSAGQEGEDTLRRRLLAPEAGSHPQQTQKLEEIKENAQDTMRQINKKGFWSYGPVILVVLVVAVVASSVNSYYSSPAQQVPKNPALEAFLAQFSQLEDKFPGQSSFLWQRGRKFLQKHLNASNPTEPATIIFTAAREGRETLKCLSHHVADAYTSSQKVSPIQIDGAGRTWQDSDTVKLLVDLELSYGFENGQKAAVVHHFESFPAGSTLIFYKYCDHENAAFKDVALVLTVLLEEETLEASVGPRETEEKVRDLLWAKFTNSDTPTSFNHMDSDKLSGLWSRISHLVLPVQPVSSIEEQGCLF
Assay [16] can be described thus: optical density change of DRC41 E. coli – strain DRC41, OD650, 24 h, E. coli filamentation project, primary screen (AID 1093).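 Also: MC1000 strain lacking acrAB efflux and sulA so SOS filamentation is blocked; test concentration not given here.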 Conditions: E. coli DRC41 growth, higher = more signal, called active from +8 up or from −8 down.
Assay [17] is described as follows: probe aLefty2 binding to arrayed compounds – biochemical, biotinylated probe, 635/667 nm fluorescence, primary screen (AID 1094).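 Also: score merges spot fluorescence near 667 nm with spot signal-to-noise ratio.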 Conditions: small-molecule microarray, higher = more signal.
The subject of assay [18] is Noggin (protein binding on small-molecule microarray). The assay can be described thus: small molecules binding Noggin protein – biochemical, 635/667 nm fluorescence, primary screen (AID 1095).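 Also: score merges 667 nm feature fluorescence with signal to noise over triplicate slides.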 The settings on record: 635 nm fluorescence, higher = more signal.
Assay [19] concerns the target Neurogenic locus notch homolog protein 3 (Homo sapiens) (UniProt Q9UM47). The assay can be described thus: small molecules binding NOTCH3 protein – biochemical, 635/667 nm fluorescence, primary screen (AID 1096). The settings on record: small-molecule microarray, 635 nm fluorescence, higher = more signal.
Assay [20] can be described thus: probe aEGFR binding to arrayed compounds – biochemical, biotinylated probe, 635/667 nm fluorescence, primary screen (AID 1097).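 Also: probe is a biotinylated anti-EGFR antibody binding compounds printed on slides; score combines fluorescence near 667 nm and signal to noise of each spot.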 Conditions: small-molecule microarray, higher = more signal.

Calls of active or inactive are those of the source.

Chain of Neurogenic locus notch homolog protein 3 (Homo sapiens) (Q9UM47 whole entry, looked up): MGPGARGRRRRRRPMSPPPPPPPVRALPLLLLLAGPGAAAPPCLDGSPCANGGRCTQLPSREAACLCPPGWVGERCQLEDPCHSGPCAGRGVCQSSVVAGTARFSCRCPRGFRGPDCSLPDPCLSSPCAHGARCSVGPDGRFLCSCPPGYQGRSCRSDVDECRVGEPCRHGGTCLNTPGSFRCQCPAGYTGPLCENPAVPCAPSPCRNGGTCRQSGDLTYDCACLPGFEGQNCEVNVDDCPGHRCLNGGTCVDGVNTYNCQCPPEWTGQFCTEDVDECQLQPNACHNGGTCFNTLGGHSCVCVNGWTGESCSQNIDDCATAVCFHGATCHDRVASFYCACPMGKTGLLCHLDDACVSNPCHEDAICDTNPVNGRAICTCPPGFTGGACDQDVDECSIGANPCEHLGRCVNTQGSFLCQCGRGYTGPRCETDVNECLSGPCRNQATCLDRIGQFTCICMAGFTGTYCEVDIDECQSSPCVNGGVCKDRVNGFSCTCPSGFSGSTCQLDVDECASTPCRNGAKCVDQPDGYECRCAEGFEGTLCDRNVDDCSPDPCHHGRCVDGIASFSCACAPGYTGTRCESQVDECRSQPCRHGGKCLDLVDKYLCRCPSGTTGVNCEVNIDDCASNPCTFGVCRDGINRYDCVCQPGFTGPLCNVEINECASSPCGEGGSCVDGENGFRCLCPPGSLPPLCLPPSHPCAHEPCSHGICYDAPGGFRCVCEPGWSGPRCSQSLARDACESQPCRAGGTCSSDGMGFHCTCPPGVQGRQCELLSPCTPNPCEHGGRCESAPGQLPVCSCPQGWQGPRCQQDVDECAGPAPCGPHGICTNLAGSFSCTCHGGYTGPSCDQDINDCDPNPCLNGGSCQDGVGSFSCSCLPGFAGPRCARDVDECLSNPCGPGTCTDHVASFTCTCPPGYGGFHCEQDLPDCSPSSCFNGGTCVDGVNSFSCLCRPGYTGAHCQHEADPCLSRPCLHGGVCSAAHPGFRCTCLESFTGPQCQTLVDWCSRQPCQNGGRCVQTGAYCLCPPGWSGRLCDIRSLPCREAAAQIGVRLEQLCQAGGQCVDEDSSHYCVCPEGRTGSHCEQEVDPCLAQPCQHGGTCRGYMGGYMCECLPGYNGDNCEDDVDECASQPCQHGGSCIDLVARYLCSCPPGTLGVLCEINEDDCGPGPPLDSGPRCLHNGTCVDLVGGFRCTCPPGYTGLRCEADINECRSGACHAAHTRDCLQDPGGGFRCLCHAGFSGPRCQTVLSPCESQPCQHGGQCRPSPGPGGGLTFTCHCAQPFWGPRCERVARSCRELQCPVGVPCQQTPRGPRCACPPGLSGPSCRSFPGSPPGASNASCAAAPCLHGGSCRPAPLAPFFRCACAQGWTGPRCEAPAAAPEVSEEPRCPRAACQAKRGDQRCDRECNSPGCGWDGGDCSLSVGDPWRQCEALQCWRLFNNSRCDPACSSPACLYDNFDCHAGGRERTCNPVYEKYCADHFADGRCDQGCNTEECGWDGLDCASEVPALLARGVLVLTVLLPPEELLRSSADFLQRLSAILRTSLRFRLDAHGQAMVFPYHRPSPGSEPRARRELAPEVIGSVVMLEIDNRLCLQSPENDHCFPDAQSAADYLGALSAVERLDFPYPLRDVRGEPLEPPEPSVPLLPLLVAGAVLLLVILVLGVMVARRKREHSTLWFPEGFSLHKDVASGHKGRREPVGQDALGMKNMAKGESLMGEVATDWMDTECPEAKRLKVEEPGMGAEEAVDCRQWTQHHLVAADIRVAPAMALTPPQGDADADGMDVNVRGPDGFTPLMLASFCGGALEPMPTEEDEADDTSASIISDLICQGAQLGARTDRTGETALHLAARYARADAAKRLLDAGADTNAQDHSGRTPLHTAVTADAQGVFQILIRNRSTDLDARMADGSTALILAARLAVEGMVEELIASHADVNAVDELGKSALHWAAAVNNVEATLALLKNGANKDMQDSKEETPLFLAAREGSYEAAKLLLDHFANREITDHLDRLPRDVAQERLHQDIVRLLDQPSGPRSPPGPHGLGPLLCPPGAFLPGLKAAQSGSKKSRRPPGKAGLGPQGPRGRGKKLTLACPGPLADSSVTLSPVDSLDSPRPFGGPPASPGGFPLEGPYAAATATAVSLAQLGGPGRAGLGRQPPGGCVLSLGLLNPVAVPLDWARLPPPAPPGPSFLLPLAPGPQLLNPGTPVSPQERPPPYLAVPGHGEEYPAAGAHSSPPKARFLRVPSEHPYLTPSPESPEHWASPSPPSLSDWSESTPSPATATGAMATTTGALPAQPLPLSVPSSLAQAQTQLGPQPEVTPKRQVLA
Chain of Pro-neuregulin-1, membrane-bound isoform (Homo sapiens) (Q02297 whole entry, looked up, the tested form may be a part, canonical isoform): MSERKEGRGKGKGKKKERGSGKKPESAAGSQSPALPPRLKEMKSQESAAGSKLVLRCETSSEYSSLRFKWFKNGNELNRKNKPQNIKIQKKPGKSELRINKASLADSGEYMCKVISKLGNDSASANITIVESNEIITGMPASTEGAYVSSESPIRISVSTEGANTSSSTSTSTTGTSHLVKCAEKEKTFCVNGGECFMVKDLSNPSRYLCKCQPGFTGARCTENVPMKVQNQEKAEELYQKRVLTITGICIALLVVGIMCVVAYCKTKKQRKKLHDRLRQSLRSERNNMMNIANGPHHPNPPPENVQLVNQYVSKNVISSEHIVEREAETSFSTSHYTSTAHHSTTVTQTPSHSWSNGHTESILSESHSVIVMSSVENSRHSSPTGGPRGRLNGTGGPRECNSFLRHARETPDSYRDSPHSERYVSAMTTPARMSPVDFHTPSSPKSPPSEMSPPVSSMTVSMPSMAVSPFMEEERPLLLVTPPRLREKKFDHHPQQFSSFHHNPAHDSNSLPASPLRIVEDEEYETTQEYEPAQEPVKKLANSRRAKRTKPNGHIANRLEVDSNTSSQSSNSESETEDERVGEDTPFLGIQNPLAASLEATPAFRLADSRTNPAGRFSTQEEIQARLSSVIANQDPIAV

Consider `CC(C)CNC(=O)[C@@H]1c2ccccc2C(=O)N(CC23CC4CC(CC(C4)C2)C3)[C@H]1c1ccc(CO)cc1`, for which the composite z-score in assay [1] was -0.146; in assay [2], 0.0614; in assay [3] it was -0.0056; in [4], 0.205; in assay [5], 0.632; in assay [6], 0.792. In addition, the composite z-score in assay [7] was 0.99; in [9] it was 0.507; in assay [10], -0.115; in [11] it was 0.797; in assay [15] it was 2.69; in assay [17] it was -0.121. Moreover, the composite z-score was 0.264 in assay [18], 0.953 in assay [19] and -0.146 in [20]. For the same compound, the z-score was -1.49 (inactive) in assay [8]; -0.998 (inactive) in assay [12]; -1.88 (inactive) in assay [13]; -0.243 (inactive) in assay [14]; -0.109 (inactive) in assay [16].

As to `COc1ccc([Si](C)(C)[C@H]2[C@H](CCn3cc([C@H](O)c4ccccc4)nn3)O[C@@]3(C(=O)N(c4ccccc4)c4ccccc43)[C@@H]2C)cc1`, the composite z-score in assay [1] was -0.0662; in [2] it was -0.125; in assay [3], -0.137; in [4], 0.0529; in assay [5] it was -0.0554; in assay [6], 0.44. Also, the composite z-score in [7] is 0.248; in [9] it was -0.0512; in assay [10] it was -0.236; in assay [11], 1.56; in assay [15] it was 0.147; in assay [17] it was -0.166. Also, the values for the composite z-score in assay [18], in assay [19] and in [20] were 1.1, 0.802 and -0.187, respectively. The z-score in assay [8] was -0.805 (inactive); in [12] it was 1.02 (inactive); in assay [13] it was 1.11 (inactive); in assay [14], 1.88 (inactive); in assay [16], 1.58 (inactive).

`Cc1c(-c2ccc(-c3ccc(Cl)c(Cl)c3)o2)nc(-c2ccccc2)c2c1CO[Si]2(C(C)C)C(C)C`: the composite z-score in assay [1] was -0.0834; in assay [2], 0.343; in assay [3] it was -0.047; in assay [4], 0.42; in assay [5] it was -0.558; in assay [6], 0.568. The composite z-score in [7] was 0.294; in [9] it was -0.324; in assay [10], 0.21; in assay [11], 0.371; in assay [15] it was 0.867; in assay [17] it was -0.216. The results for the composite z-score in assay [18], in assay [19] and in assay [20] were 0.423, -0.0183 and -0.231, respectively. The z-score in assay [8] was 0.422 (inactive); in assay [12], -0.657 (inactive); in assay [13], -1.69 (inactive); in assay [14], 0.069 (inactive); in [16], -1.34 (inactive).

For the compound `O=C1O[C@H](c2ccccc2)[C@H](c2ccccc2)N2[C@H]1[C@@H](C(=O)N1CCN(c3ncccn3)CC1)[C@]1(C(=O)Nc3ccccc31)[C@H]2c1ccc(O)cc1`, the composite z-score is 0.258 in assay [1]; 0.918 in assay [2]; -0.0718 in assay [3]; 0.366 in assay [4]; 0.239 in assay [5]; 1.23 in [6]. For the same compound, the composite z-score in assay [7] came to 1.28; in assay [9], 0.3; in assay [10], 0.0972; in [11] it was 1.51; in assay [15] it was 3.06; in [17], 0.032. The results for the composite z-score in [18], in assay [19] and in [20] were 0.0775, 0.305 and -0.0936, respectively. Also, the z-score in assay [8] is 1.07 (inactive); in assay [12] it was 1.92 (inactive); in assay [13], 0.116 (inactive); in assay [14], 3.6 (inactive); in assay [16], 0.913 (inactive).

With `CCOC(=O)C1=CC[C@@H](c2ccccc2Cl)N(S(=O)(=O)c2ccc(C)cc2)[C@H]1c1cccc(OC)c1`, the composite z-score in [1] was -0.329; in assay [2], 0.0632; in assay [3], -0.0276; in assay [4] it was 0.317; in assay [5] it was 0.408; in [6], 0.0948. The composite z-score was 0.971 in [7]; 0.289 in assay [9]; 0.0139 in [10]; 0.336 in assay [11]; 1.84 in assay [15]; -0.186 in assay [17]. Also, the composite z-score in [18] is -0.0339; in [19] it was 0.506; in assay [20], -0.125. For the same compound, the z-score is -0.38 (inactive) in [8]; 0.318 (inactive) in assay [12]; 0.957 (inactive) in assay [13]; 2.88 (inactive) in assay [14]; -1.08 (inactive) in assay [16].

(Values after PubChem BioAssay.)
